Measured values from the supplement of paper PMC10498489.
Out of some 2,300 compounds screened, about 330 (14%) showed activity. The list is a sample of the results. A number with no mark means an inactive call.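 The calls were made as follows: active = median modified Z-score above 1.96; inactive = 1.96 or below.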

Each molecule was assayed on HepG2 Srxn1-GFP reporter cells (+30 nM CDDO-Me) (assay: Srxn1-GFP intensity median modified Z-score relative to plate median; higher = stronger NRF2 / oxidative stress reporter activation, active = hit call of the paper). Conditions: 10 µM; exposure time: 24h.
Summary of the method: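 Each value is the replicate median of a per-plate modified Z-score for GFP intensity in HepG2 Srxn1-GFP BAC reporter cells. The cells (20,000 per well, 96-well plates, three replicate plates) received compound at 10 μM together with an NRF2 activator at 30 nM for 24 h, in ≤0.1% DMSO. Cytoplasmic GFP was quantified per cell from confocal images of formaldehyde-fixed, Hoechst-stained cells, leaving out images with fewer than 100 cells, and scaling used 1.4826 × median absolute deviation.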

Compound	Srxn1-GFP intensity median modified Z-score
CCc1c2c(nc3ccc(OC(=O)N4CCC(N5CCCCC5)CC4)cc13)-c1cc3c(c(=O)n1C2)COC(=O)C3(O)CC (stereo not drawn) [euspeclibcmpd1960]	-0.421
N=c1[nH]cnc2c1ncn2[C@@H]1O[C@H](COP(=O)(O)OP(=O)(O)OC[C@H]2O[C@@H]([n+]3cccc(C(N)=O)c3)[C@H](O)[C@@H]2O)[C@@H](O)[C@H]1O [euspeclibcmpd202]	-0.305
NC(=O)c1ccc([N+](=O)[O-])cc1Cl [euspeclibcmpd514]	-0.559
C=CCSCC(N)C(=O)O (stereo not drawn) [euspeclibcmpd1339]	-0.44
CN(C)CCOC(=O)COc1ccc(Cl)cc1 [euspeclibcmpd1131]	-0.393
CSc1nc2cc(Cl)c(Oc3cccc(Cl)c3Cl)cc2[nH]1 [euspeclibcmpd1225]	4.92 (active)
CC1CC[C@@]23CC[C@]4(C)[C@@](CCC5[C@@]6(C)CCC(=O)C(C)(C)C6CC[C@]54C)(OC2=O)C3C1C (stereo partly drawn) [euspeclibcmpd1366]	-0.221
COC(=O)C1OC(=O)C2OC23C1(C)CCC1C2(C)CCC(=O)C(C)(C)C2CC(OC(C)=O)C13C (stereo not drawn) [euspeclibcmpd1948]	-0.0565
O=c1ccc2ccccc2o1 [euspeclibcmpd1076]	-0.351
Cc1cc(=NC(=O)C2C(=O)c3ccccc3S(=O)(=O)N2C)[nH]o1 (stereo not drawn) [euspeclibcmpd552]	-0.344
COc1ccc2c(c1)OCC(Cc1ccc(OC)c(OC)c1)C2=O (stereo not drawn) [euspeclibcmpd1645]	15.4 (active)
Cc1ccc(-n2c(C)cc(C(=O)Cn3ncc(Cl)c(Cl)c3=O)c2C)cc1	29 (active)
CC(=O)NC(CCC(N)=O)C(=O)O (stereo not drawn) [euspeclibcmpd1028]	-0.425
CC(C)(Sc1cc(C(C)(C)C)c(O)c(C(C)(C)C)c1)Sc1cc(C(C)(C)C)c(O)c(C(C)(C)C)c1 [euspeclibcmpd377]	-0.0593
CC(C)CCCC(C)[C@H]1CCC2C3CC=C4CC(=O)CC[C@]4(C)C3CC[C@@]21C (stereo partly drawn) [euspeclibcmpd1330]	-0.35
COc1ccc2c(=O)ccoc2c1 [euspeclibcmpd1397]	0.575
CC(=O)OCC(=O)[C@@]1(O)CCC2C3CC=C4CC(=O)CC[C@]4(C)C3C(=O)C[C@@]21C (stereo partly drawn) [euspeclibcmpd74]	-0.793
CC(=O)S[C@@H]1C=C2CC(=O)CC[C@]2(C)[C@H]2CC[C@@]3(C)[C@@H](CC[C@@]34CCC(=O)O4)C12 (stereo partly drawn) [euspeclibcmpd269]	-0.784
CCOC(=O)NN=c1[nH]ncc2ccccc12 [euspeclibcmpd1066]	0.23
CC(=O)OC1CCC23CC1(C)CCC2C(C)(C)CC3OC(C)=O (stereo not drawn) [euspeclibcmpd1983]	0.679
CN(C)C(N)=NC(=N)N [euspeclibcmpd874]	-0.199

Compound	Srxn1-GFP intensity median modified Z-score
CC(N=C(N=c1cc[nH]cc1)NC#N)C(C)(C)C (stereo not drawn) [euspeclibcmpd960]	0.333
CC1(C(=O)O)CCC2(C)CCC3(C)C(=C2C1)CC(=O)C1C2(C)CCC(O)C(C)(C)C2CCC13C (stereo not drawn) [euspeclibcmpd1963]	-0.0731
O=C(NCCN1CCOCC1)NC(=O)c1ccc(Cl)cc1	1.77
COc1ccc(-c2oc3cc(OC)c(OC)c(OC)c3c(=O)c2OC)cc1 [euspeclibcmpd1578]	0.25
CC(C)(C)NCC(O)COc1cccc2c1C[C@H](O)[C@H](O)C2 (stereo partly drawn) [euspeclibcmpd814]	0.0394
Nc1ccc(S(=O)(=O)N=c2cc[nH]n2-c2ccccc2)cc1 [euspeclibcmpd1061]	0.53
CC(=CC(=O)OCCCCCCCCC(=O)O)C[C@@H]1OC[C@H](C[C@@H]2O[C@H]2[C@@H](C)[C@H](C)O)[C@@H](O)[C@H]1O [euspeclibcmpd851]	0.838
CC1(C)O[C@@H]2CC3C4CC=C5CC(=O)C=C[C@]5(C)[C@@]4(F)[C@@H](O)C[C@]3(C)[C@]2(C(=O)CO)O1 (stereo partly drawn) [euspeclibcmpd303]	-0.909
CCCCCCCCCCCCCCCCC(C(=O)O)C(O)(CC(=O)O)C(=O)O (stereo not drawn) [euspeclibcmpd1735]	3.83 (active)
CCCCCCCCCCCCC[N+](C)(C)Cc1ccccc1 [euspeclibcmpd590]	3.29 (active)
CCOc1ccc2[nH]c3cc(N)ccc3c(=N)c2c1 [euspeclibcmpd1203]	63.5 (active)
O=C1CCc2ccc(OCCCCN3CCN(c4cccc(Cl)c4Cl)CC3)cc2N1 [euspeclibcmpd879]	0.292
COc1ccc(-c2ccc3cc(C(=O)O)ccc3c2)cc1C12CC3CC(CC(C3)C1)C2 [euspeclibcmpd491]	3.08 (active)
CCOC(=O)C(CCc1ccccc1)NC1CCc2ccccc2N(CC(=O)O)C1=O (stereo not drawn) [euspeclibcmpd912]	3.02 (active)
CCCCCCCCCCCCCCCC(=O)OCC(O)CO (stereo not drawn) [euspeclibcmpd1622]	-0.224
C[C@](N)(Cc1ccc(O)c(O)c1)C(=O)O [euspeclibcmpd194]	-0.447
CC(=O)OC=C1CSC2C(N)C(=O)N2C1C(=O)O (stereo not drawn) [euspeclibcmpd1380]	-0.0231
Oc1ccc2c(c1)OCC1(O)Cc3cc(O)c(O)cc3C21 (stereo not drawn) [euspeclibcmpd1416]	1.37
COc1cc2c(cc1OC)-c1c(oc3cc(O)cc(O)c3c1=O)CO2 [euspeclibcmpd2244]	-0.157
CC/C=C\C/C=C\C/C=C\C/C=C\C/C=C\CCCC(=O)OCC [euspeclibcmpd997]	0.696
O=C(OCC(O)CO)c1ccccc1N=c1cc[nH]c2cc(Cl)ccc12 (stereo not drawn) [euspeclibcmpd1054]	4.38 (active)

Compound	Srxn1-GFP intensity median modified Z-score
COC(=O)C[C@H]1C(C)(C)[C@@H](O)C2CC3=C4C=C(OC)O[C@@H](c5ccoc5)[C@]4(C)CCC3[C@@]1(C)C2=O (stereo partly drawn) [euspeclibcmpd1395]	1.94
COc1cccc(-c2cc(=O)c3cc(OC)ccc3o2)c1 [euspeclibcmpd1659]	-0.339
CS(=O)(=O)c1ccc([C@H](O)[C@H](CF)NC(=O)C(Cl)Cl)cc1 [euspeclibcmpd827]	-0.193
O=c1cc(-c2ccccc2)oc2c(O)c(O)ccc12 [euspeclibcmpd2237]	4.14 (active)
CC1(C)O[C@H]2CC(=O)OC[C@]23[C@H]2CC[C@@]4(C)[C@H](c5ccoc5)OC(=O)C5O[C@]54[C@]2(C)C(=O)C[C@@H]13 (stereo partly drawn) [euspeclibcmpd1497]	0.563
COc1ccc(-c2coc3cc(O)cc(O)c3c2=O)cc1 [euspeclibcmpd1972]	-0.252
CC1CCN(CCCC(=O)c2ccc(F)cc2)CC1 [euspeclibcmpd1905]	1.19
CN=C(NC#N)NCCSCc1[nH]cnc1C [euspeclibcmpd338]	3.04 (active)
Oc1ccc(C=Cc2cc(O)cc(O)c2)cc1 [euspeclibcmpd1411]	12.1 (active)
COc1cc(C=CC(=O)O)cc(OC)c1O [euspeclibcmpd1663]	-0.0893
CC(=O)N1CCc2cc(C(=O)C(C)Sc3nnc4c(Cl)cc(Cl)cn34)ccc21 (stereo not drawn)	1.9
OC[C@H]1O[C@@](CO)(O[C@@H]2O[C@H](CO)[C@@H](O)[C@H](O)[C@H]2O)[C@@H](O[C@@H]2O[C@H](CO)[C@@H](O)[C@H](O)[C@H]2O)[C@@H]1O [euspeclibcmpd1323]	0.146
CC(O)=NO [euspeclibcmpd970]	-0.0555
O=c1[nH]c(=O)n(C2C[C@H](O)[C@@H](CO)O2)cc1C(F)(F)F (stereo partly drawn) [euspeclibcmpd660]	2.21 (active)
CN1C(C(=O)N=c2cccc[nH]2)C(=O)c2ccccc2S1(=O)=O (stereo not drawn) [euspeclibcmpd238]	-0.406
CCN(CCCc1ccccc1)CCCc1ccccc1 [euspeclibcmpd16]	0.166
CCOc1cc(/C=C/C(=O)O)ccc1OC	0.394
Cc1cc2c(s1)N=c1ccccc1=NC2N1CCN(C)CC1 (stereo not drawn) [euspeclibcmpd2354]	0.441
N=c1[nH]cnc(=Nc2ccc(Cl)cc2)[nH]1 [euspeclibcmpd2344]	0.164
C[C@@H]1CC2C3CC=C4CC(=O)C=C[C@]4(C)[C@@]3(F)[C@@H](O)C[C@]2(C)[C@@]1(O)C(=O)COP(=O)(O)O (stereo partly drawn) [euspeclibcmpd2420]	-0.794
N=c1[nH]nc(-c2cccc(Cl)c2Cl)c(=N)[nH]1 [euspeclibcmpd829]	-0.0242
